Data taken from PubChem BioAssay (NCATS).
A number with no mark means an inactive call. Results filed as inconclusive are left out. Entries that show only a call come without a potency. Activity calls are given as the source filed them. Unless noted, the call rests on the fitted dose curve; in most records, active means well fitted curve in the direction sought with a large enough effect; inconclusive means small, poorly fitted or top-dose-only effect, or another doubt; inactive means no such curve, though single readings can be large; an effect the other way counts as inactive or inconclusive.

Assays:
[1] = target: Luciferin 4-monooxygenase (Photinus pyralis) (UniProt P08659); test: Biochemical firefly luciferase enzyme assay for NPC (AID 624030); further: nearly all actives have a fitted effect of over 70% in size; further: potency means the concentration at half of the fitted maximal effect; conditions: purified P. pyralis luciferase, luminescence, 5 min; series mostly up to 58.6 µM
Summary of the method: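 Counter-screen for direct inhibition of the luciferase enzyme by approved-drug library compounds, run at 10 nM enzyme in 50 mM Tris acetate (final). Luminescence was read within 5 min of enzyme-buffer addition and normalized to PTC124 versus DMSO (0%).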

[2] = qHTS assay for small molecule agonists of the antioxidant response element (ARE) signaling pathway (AID 651741; active means well fitted activation curve with a large enough effect in the signal ratio; the % refers to the signal ratio; further: potency means the concentration at half of the fitted maximal effect); conditions: HepG2 ARE-bla reporter, beta-lactamase FRET ratio, 16 h; series mostly up to 96 µM
Summary of the method: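 Beta-lactamase reporter expression driven by the antioxidant response element in HepG2 cells was detected by fluorescence with LiveBLAzer B/G FRET substrate (2 h, room temperature) following 16 h compound treatment at 37 C.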

[3] = qHTS assay for small molecule activators of the p53 signaling pathway (AID 651743; active means well fitted activation curve with a large enough effect in the signal ratio, not every such curve was filed as active; the % refers to the signal ratio); conditions: HCT-116 p53RE-bla, beta-lactamase FRET ratio, 16 h; active compounds read high
Summary of the method: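 Here HCT-116 cells with an integrated p53-responsive beta-lactamase gene were incubated with compounds (16 hours, 37 C) after a 5-hour plating period; beta-lactamase activity was detected as fluorescence intensity via B/G FRET substrate.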

[4] = qHTS assay for small molecule activators of the nuclear factor-kappa B (NF-kB) signaling pathway (AID 651749; active means well fitted activation curve with a large enough effect in the signal ratio; the % refers to the signal ratio); conditions: NF-kB-bla ME-180 cells, beta-lactamase FRET ratio, 16 h; active compounds read high
Summary of the method: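 Beta-lactamase reporter expression, controlled by NF-kB response elements in ME-180 cells, was quantified fluorometrically via FRET disruption; cells at 2,000/well had been incubated with 23 nL test compound for 16 hr.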

[5] = target: Peroxisome proliferator-activated receptor alpha (Homo sapiens) (UniProt Q07869); test: qHTS assay for small molecule agonists of the peroxisome proliferator-activated receptor alpha (PPARalpha) signaling pathway (AID 651778); conditions: PathHunter PPARalpha complementation, chemiluminescence, 6 h; max response: active compounds read high; further: potency means the concentration at half of the fitted maximal effect
Summary of the method: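 Cells plated at 2,000/well and held overnight at 37 C, 5% CO2, then compound added by pin tool for 6 hr; after PathHunter detection reagent and 60 min at room temperature, chemiluminescence from enzyme complementation was read.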

[6] = target: Tumor susceptibility gene 101 protein (Homo sapiens) (UniProt Q99816); test: qHTS Assay for Iinhibitors of HIV-1 Budding by Blocking the Interaction of PTAP/TSG101: Hit Validation (AID 651600); conditions: PTAP peptide/TSG101 UEV interaction, biochemical assay; series mostly up to 57.5 µM; further: nearly all actives have a fitted effect of over 70% in size
Summary of the method: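 Measuring PTAP–Tsg101 interaction by FP: protein at 10 uM and fluorescent peptide at 50 nM (final), buffer 10 mM HEPES pH 7.5 with 0.15 M NaCl, 3 mM EDTA, 0.1 mM TCEP, 0.01% Tween 20; 20 min incubation, r.t.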

[7] = S16 Schwann cell viability assay (CellTiter-Glo assay) (AID 624031); conditions: S16 rat Schwann cells viability, 24 h; series mostly up to 57.5 µM; further: nearly all actives have a fitted effect of over 70% in size; further: potency means the concentration at half of the fitted maximal effect
Summary of the method: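 Counter-screen for cytotoxicity: parental S16 rat Schwann cells lacking the PMP22 reporters, treated 24 h with compound, viability from cellular ATP by CellTiter-Glo luminescence, normalized to DMSO (0%) and no-cell wells.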

[8] = S16 Schwann cell PMP22 intronic element beta-lactamase assay (AID 624044; calls by dose curve; further: nearly all actives have a fitted effect of over 15% in size); conditions: S16 rat Schwann cells, PMP22 element beta-lactamase FRET, 24 h; series mostly up to 38.3 µM
Summary of the method: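 Beta-lactamase reporter under a PMP22 intronic regulatory element in stable S16 rat Schwann cells; 24 h compound exposure. 460 nm blue signal normalized between DMSO (0%) and potassium clavulanate, with 535 nm FRET tracking viability; curves classed by r2 and response.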

[9] = target: Glutaminase kidney isoform, mitochondrial (Homo sapiens) (UniProt O94925); test: qHTS for Inhibitors of Glutaminase (GLS): LOPAC Validation (AID 624146); conditions: glutaminase enzyme activity inhibition; series mostly up to 46.1 µM;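 further: glutamate product detected by oxidase and peroxidase coupled Amplex red fluorescence gain; nearly all actives have a fitted effect of over 60% in size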
Summary of the method: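 Compounds were pin-transferred onto hKGA, after which L-glutamine (1 mM solution) and a detection mix of glutamate oxidase, HRP and Amplex Red were added. Initial and 30 min RT fluorescence reads were collected.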

[10] = target: Glucagon-like peptide 1 receptor (Homo sapiens) (UniProt P43220); test: qHTS of GLP-1 Receptor Agonists: LOPAC Validation (AID 624148); conditions: GLP-1R agonist cell assay; series mostly up to 46.1 µM;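 further: higher luminescence signal means agonism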
Summary of the method: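 HEK293 cells stably co-expressing a cAMP-responsive luciferase reporter and a hypersensitive GLP-1R were plated 12 h at 37 °C and exposed to compounds for 4-6 hr at 37 °C, 5% CO2. Luminescence was read 12 min after adding detection reagent.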

[11] = qHTS of Nrf2 Activators: LOPAC Validation (AID 624149); conditions: Nrf2/ARE reporter cell assay; series mostly up to 46.1 µM
Summary of the method: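 AREc32_Fluc cells, 1000/well, OPTI-MEM + 5% FBS, o/n 37 deg C 5% CO2; compound pin-transfer, 24 hr 37 deg C; Steady-Glo 30 min RT, luminescence read.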

[12] = HTS Assay for Allosteric Antagonists of the Human D2 Dopamine Receptor: Hit Validation in HTRF (AID 624455); conditions: Cells stably expressing D1 dopamine receptor, inhibition mode; series mostly up to 46.1 µM
Summary of the method: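 HTRF read-out; cells stably expressing D1 receptor; hits scored for inhibition of D1-mediated response. Primary screen: calcium flux, force-coupled inducible Hek293 Trex D2 line, antagonism vs EC80 dopamine.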

[13] = qHTS assay for environmental chemicals that activate the Aryl hydrocarbon Receptor (AhR) signaling pathway (AID 651777); conditions: 1A2-DRE human hepatoma cells, luciferase, 24 h; active compounds read high; further: nearly all actives have a fitted effect of over 15% in size
Summary of the method: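 Quantitative HTS in stably transfected human liver-derived cells whose luciferase gene sits downstream of the CYP1A2 promoter and dioxin response element. After 24 hr exposure at 37 C, One-Glo luminescence was measured.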

[14] = S16 Schwann cell PMP22 intronic element firefly luciferase assay (AID 624032); conditions: S16 rat Schwann cells, PMP22 element FLuc, 24 h; series mostly up to 57.5 µM; further: potency means the concentration at half of the fitted maximal effect; nearly all actives have a fitted effect of over 30% in size
Summary of the method: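 Rat S16 Schwann cells stably carrying a PMP22 intronic element-driven Fluc reporter were seeded overnight, then exposed to compounds for 24 h at 37 °C. Luminescence was normalized to PTC124 (positive control) and DMSO (0% activity).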

Chain of Luciferin 4-monooxygenase (Photinus pyralis) (P08659 whole entry, looked up): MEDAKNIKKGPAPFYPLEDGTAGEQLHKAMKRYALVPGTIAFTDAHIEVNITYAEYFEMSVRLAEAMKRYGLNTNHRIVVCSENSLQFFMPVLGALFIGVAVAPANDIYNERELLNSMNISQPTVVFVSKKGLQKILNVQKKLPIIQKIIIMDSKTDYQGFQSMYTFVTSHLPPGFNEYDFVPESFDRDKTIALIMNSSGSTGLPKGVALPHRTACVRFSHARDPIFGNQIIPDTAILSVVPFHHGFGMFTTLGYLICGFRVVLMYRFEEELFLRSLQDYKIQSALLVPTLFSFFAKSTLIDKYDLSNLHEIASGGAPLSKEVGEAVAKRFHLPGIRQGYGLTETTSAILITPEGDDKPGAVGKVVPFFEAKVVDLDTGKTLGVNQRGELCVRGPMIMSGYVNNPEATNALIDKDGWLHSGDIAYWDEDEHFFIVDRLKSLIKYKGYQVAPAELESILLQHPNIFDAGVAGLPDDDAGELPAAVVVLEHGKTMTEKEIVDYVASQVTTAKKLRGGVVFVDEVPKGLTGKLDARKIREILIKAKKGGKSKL
Chain of Peroxisome proliferator-activated receptor alpha (Homo sapiens) (Q07869 whole entry, looked up): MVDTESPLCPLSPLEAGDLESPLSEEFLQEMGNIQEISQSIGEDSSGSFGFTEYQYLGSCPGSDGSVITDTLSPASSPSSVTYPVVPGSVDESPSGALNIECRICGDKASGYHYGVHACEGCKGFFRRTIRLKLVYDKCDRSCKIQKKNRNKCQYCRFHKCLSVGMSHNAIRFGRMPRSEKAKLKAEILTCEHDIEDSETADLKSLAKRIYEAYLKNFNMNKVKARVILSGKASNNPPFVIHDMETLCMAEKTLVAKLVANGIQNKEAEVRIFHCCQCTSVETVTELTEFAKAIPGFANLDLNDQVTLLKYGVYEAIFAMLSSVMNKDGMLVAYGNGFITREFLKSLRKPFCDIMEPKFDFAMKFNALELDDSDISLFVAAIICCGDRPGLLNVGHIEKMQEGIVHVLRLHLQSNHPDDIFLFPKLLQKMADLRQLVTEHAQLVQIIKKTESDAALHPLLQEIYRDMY
Chain of Tumor susceptibility gene 101 protein (Homo sapiens) (Q99816 whole entry, looked up): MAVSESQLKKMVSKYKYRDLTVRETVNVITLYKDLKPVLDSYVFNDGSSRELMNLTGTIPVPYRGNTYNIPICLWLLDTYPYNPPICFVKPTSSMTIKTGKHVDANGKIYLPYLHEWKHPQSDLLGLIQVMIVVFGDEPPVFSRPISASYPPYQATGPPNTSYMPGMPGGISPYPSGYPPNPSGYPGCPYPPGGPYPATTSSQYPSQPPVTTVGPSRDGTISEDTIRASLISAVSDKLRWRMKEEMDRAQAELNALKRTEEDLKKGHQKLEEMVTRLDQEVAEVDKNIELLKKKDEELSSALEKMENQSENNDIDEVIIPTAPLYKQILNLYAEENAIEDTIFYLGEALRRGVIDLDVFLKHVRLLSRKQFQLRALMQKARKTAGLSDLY
Chain of Glucagon-like peptide 1 receptor (Homo sapiens) (P43220 whole entry, looked up): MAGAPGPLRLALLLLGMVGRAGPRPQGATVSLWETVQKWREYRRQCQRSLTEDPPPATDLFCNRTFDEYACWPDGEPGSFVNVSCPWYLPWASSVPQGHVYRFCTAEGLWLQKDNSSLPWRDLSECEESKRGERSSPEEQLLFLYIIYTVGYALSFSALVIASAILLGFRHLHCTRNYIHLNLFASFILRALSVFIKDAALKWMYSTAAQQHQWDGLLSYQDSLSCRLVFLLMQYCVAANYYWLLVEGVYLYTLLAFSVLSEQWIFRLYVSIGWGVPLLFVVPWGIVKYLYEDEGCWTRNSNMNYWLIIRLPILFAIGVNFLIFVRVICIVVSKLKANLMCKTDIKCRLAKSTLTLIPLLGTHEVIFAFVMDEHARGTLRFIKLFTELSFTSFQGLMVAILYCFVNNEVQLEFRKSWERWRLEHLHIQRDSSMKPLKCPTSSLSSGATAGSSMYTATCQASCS
Chain of Glutaminase kidney isoform, mitochondrial (Homo sapiens) (O94925 whole entry, looked up, canonical isoform): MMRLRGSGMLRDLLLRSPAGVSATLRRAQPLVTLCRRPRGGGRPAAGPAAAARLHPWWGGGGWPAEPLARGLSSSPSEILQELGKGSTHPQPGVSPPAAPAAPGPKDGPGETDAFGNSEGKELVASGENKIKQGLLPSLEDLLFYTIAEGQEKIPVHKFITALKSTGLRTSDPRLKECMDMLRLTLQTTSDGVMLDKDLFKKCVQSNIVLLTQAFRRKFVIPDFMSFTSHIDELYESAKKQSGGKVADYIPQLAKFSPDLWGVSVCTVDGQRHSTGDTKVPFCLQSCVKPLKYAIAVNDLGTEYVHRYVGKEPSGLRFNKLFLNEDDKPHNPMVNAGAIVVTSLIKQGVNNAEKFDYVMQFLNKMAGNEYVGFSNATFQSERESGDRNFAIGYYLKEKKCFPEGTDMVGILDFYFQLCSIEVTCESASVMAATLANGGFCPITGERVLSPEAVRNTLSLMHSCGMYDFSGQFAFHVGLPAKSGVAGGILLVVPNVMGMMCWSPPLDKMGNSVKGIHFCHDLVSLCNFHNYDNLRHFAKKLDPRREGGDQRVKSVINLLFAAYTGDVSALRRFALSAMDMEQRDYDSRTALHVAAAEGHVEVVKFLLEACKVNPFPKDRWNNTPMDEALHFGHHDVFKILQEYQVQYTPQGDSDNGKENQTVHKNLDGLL

CCCCCCCC/C=C\CCCCCCCC(=O)OC[C@@H](O)[C@H]1OC[C@H](O)[C@H]1O
Potency [1]: inactive | Potency [2]: inactive | activation [3]: 1.59% | activation [4]: 0.379% | Potency [5]: 39.8 µM (active)

CC[C@H](C)/C=C(C)/C=C/C1=CC2=CC(=O)[C@]3(C)OC(=O)[C@@H](C(C)=O)[C@@H]3C2=CO1
outcome [6]: inactive

N[C@@H](C(=O)N[C@H]1C(=O)N2C(C(=O)O)=C(Cl)CC[C@H]12)c1ccccc1
Potency [1]: inactive

CC(=O)[C@@]1(O)CC[C@H]2[C@@H]3C=C(Cl)C4=CC(=O)CC[C@]4(C)[C@H]3CC[C@@]21C
Potency [1]: inactive

CCCC1([C@H](O)C/C=C/[C@H]2[C@H](O)CC(=O)[C@@H]2CCCCCCC(=O)OC)CCC1
Potency [1]: inactive

O=P(O)(O)OC(Cn1cncn1)(Cn1cncn1)c1ccc(F)cc1F
Potency [1]: inactive

COc1ccc(CNCC(O)COc2ccc3[nH]c(=O)ccc3c2)cc1OC (configuration not stated)
Potency [1]: inactive

C1CNCCN1
Potency [1]: inactive

C[C@H](/C=C/[C@H](C)C(C)(C)O)[C@H]1CC[C@H]2/C(=C/C=C3C[C@@H](O)C[C@H](O)C3)CCC[C@]12C
Potency [1]: inactive

O=C(O)c1cc2ccccc2c(Cc2c(O)c(C(=O)O)cc3ccccc23)c1O
Potency [1]: 14.4 µM (active)

CN1CCN(C2=Nc3ccccc3Cc3ccccc32)CC1
Potency [1]: inactive

CN[C@H]1CC[C@@H](c2ccc(Cl)c(Cl)c2)c2ccccc21
Potency [1]: inactive | Potency [7]: 28.7 µM (active) | outcome [8]: inactive | outcome [9]: inactive | outcome [10]: inactive | outcome [11]: inactive | outcome [12]: inactive

O=S(=O)(c1ccccc1)N(CC(F)(F)F)c1ccc(C(O)(C(F)(F)F)C(F)(F)F)cc1
Potency [2]: 27.3 µM (active) | activation [3]: 23.4% | activation [13]: 5.58% | max response [5]: -0.426%

O=P(O)(O)C(O)(Cc1cnc2ccccn12)P(=O)(O)O
Potency [1]: inactive

COc1cc2c(c(OC)c1OC)-c1c(cc3c(c1OC)OCO3)C[C@@H](C)[C@](C)(O)C2
Potency [1]: inactive

COC1C(OC(=O)/C=C/C=C/C=C/C=C/C(=O)O)CCC2(CO2)C1C1(C)OC1CC=C(C)C (configuration not stated)
Potency [1]: inactive | Potency [7]: inactive

NC(=O)C[C@@H](N)C(=O)O
Potency [1]: inactive

CC1(S(=O)(=O)O)CC(=O)c2ccccc2C1=O (configuration not stated)
Potency [1]: inactive

CCOC(=O)COc1ccc2c(C)c(CCN(CC)CC)c(=O)oc2c1
Potency [1]: inactive

CCN(CC)c1ccc(N=Nc2ccc(S(=O)(=O)N(C)C)cc2)c(S(=O)(=O)NCC[n+]2ccccc2)c1
Potency [1]: inactive

O=P(O)(O)OC(CO)CO
Potency [1]: inactive

C=CCNC1=C2C[C@@H](C)C[C@H](OC)[C@H](O)[C@@H](C)/C=C(\C)[C@H](OC(N)=O)[C@@H](OC)/C=C\C=C(/C)C(=O)NC(=CC1=O)C2=O
Potency [1]: inactive | Potency [7]: 16.1 µM (active) | Potency [14]: 0.0721 µM (active) | outcome [8]: inactive

Cc1cc(-n2c(=O)[nH]c(=O)n(C)c2=O)ccc1Oc1ccc(S(=O)(=O)C(F)(F)F)cc1
Potency [1]: inactive

O=P(O)(O)C(Sc1ccc(Cl)cc1)P(=O)(O)O
Potency [1]: inactive

CCOC(=O)[C@H](CCc1ccccc1)N[C@H]1CCCN2CCC[C@@H](C(=O)O)N2C1=O
Potency [1]: inactive

COc1ccc(C(=O)Nc2ccccc2CCC2CCCCN2C)cc1 (configuration not stated)
Potency [1]: inactive

CC(CN(C)C)CN1c2ccccc2S(=O)(=O)c2ccccc21 (configuration not stated)
Potency [1]: inactive

CC1=C(C(=O)OCCN(Cc2ccccc2)c2ccccc2)C(c2cccc([N+](=O)[O-])c2)C(P2(=O)OCC(C)(C)CO2)=C(C)N1 (configuration not stated)
Potency [1]: inactive

C[N+](C)(CCCCCC[N+](C)(C)C1c2ccccc2-c2ccccc21)C1c2ccccc2-c2ccccc21
Potency [1]: inactive

CCN(CC)CCOC(=O)c1ccc(N)cc1Cl
Potency [1]: inactive
